In PubChem BioAssay:
Values without a mark were called inactive. Active and inactive are the calls of the source. Rule as the data show it, unless noted: active = inhibition above about 25%; inactive = the rest.

Key:
[1] = target: Nuclear receptor coactivator 3 (Homo sapiens) (UniProt Q9Y6Q9); test: NCOA3 GAL4-fusion reporter inhibition – cell-based, luminescence, quadruplicate, confirmation (AID 588792;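 active = mean inhibition over 43.08%, the solvent-only control mean plus 3 SD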;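 also: 0% = DMSO treated cells and 100% = gossypol at 36 µM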); details: HEK293 GAL4-SRC3 luciferase reporter, at 3.6 µM, stronger effect = higher value
[2] = test system: transactivating tegument protein VP16 (Human herpesvirus 1), Gal4-VP16 luciferase reporter; test: repression of VP16-driven luciferase reporter – cell-based, luminescence, high throughput, counter-screen for SRC3 inhibitor project (AID 588794; in the data active = inhibition above about 30%); details: mammalian cells, at 3.6 µM, stronger effect = higher value
[3] = target: Nuclear receptor coactivator 1 (Homo sapiens) (UniProt Q15788); test: NCOA1 GAL4-fusion reporter inhibition – cell-based, luminescence, quadruplicate, confirmation (AID 588820;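 active = mean inhibition above 46.68%, the untreated control wells mean plus 3 SD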;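 also: 0% = DMSO wells and 100% = gossypol 36 µM treated wells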); details: HEK293 GAL4-SRC1 luciferase reporter, at 3.6 µM, stronger effect = higher value
[4] = repression of VP16-driven luciferase reporter – cell-based, luminescence, high throughput, counter-screen for SRC1 inhibitor project (AID 588824); details: cell-based VP16 transactivation luciferase luminescence; at 3.6 µM; stronger effect = higher value
[5] = test system: transactivating tegument protein VP16 (Human herpesvirus 1); test: compounds suppressing VP16-driven luciferase signal – cell-based, luminescence, single concentration, counter-screen for SRC2 inhibitor project (AID 652007; in the data active = inhibition above about 36%); details: cell-based VP16 transactivation luciferase reporter, at 8.9 µM, stronger effect = higher value
[6] = target: Nuclear receptor coactivator 2 (Homo sapiens) (UniProt Q15596); test: inhibition of GAL4-SRC2 driven luciferase expression – cell-based, luminescence, HEK293, triplicate, confirmation (AID 652008;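 active = mean inhibition above 46.5%, the solvent-only control mean plus 3 SD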;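 also: 0% = DMSO-treated cells and 100% = Gossypol at 36 µM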); details: HEK293 GAL4-SRC2 luciferase reporter, at 8.9 µM, stronger effect = higher value
Chain of Nuclear receptor coactivator 2 (Homo sapiens) (Q15596 whole entry, looked up, the tested form may be a part): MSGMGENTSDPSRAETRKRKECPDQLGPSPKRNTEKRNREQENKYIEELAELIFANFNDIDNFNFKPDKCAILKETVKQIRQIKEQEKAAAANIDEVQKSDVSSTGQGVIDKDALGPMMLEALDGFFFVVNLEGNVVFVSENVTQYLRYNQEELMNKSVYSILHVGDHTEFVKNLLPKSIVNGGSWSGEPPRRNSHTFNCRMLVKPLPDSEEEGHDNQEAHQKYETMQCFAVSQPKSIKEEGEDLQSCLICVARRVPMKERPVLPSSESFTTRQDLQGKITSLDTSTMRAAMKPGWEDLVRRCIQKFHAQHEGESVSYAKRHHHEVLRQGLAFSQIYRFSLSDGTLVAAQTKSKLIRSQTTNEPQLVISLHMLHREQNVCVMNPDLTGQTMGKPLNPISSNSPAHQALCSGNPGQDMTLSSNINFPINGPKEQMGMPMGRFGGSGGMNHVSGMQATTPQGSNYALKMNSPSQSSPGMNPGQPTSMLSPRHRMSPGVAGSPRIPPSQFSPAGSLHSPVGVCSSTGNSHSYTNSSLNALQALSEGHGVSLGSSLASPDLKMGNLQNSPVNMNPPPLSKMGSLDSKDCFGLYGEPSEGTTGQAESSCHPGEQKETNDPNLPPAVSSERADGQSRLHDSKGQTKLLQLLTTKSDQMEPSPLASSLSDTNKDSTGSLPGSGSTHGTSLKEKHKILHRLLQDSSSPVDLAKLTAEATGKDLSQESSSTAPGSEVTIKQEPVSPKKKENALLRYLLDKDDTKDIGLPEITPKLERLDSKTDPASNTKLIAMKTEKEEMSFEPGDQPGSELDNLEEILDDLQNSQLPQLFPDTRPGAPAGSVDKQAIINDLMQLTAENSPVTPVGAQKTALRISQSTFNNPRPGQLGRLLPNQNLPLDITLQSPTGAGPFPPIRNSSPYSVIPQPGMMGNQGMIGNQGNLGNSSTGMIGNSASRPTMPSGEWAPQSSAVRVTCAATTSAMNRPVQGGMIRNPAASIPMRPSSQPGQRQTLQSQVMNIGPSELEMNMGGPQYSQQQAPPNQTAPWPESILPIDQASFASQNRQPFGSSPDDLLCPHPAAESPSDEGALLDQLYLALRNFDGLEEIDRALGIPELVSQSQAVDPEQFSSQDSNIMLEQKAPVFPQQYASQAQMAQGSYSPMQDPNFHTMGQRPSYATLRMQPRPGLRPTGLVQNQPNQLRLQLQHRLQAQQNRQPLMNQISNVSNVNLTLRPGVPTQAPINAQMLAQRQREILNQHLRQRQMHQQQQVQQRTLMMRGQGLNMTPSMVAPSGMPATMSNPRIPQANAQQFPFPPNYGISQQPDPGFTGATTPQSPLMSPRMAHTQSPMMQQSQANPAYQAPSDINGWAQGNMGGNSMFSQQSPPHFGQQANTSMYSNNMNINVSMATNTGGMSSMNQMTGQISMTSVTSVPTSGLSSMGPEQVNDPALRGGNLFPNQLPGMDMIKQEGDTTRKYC

Chain of Nuclear receptor coactivator 1 (Homo sapiens) (Q15788 whole entry, looked up, the tested form may be a part): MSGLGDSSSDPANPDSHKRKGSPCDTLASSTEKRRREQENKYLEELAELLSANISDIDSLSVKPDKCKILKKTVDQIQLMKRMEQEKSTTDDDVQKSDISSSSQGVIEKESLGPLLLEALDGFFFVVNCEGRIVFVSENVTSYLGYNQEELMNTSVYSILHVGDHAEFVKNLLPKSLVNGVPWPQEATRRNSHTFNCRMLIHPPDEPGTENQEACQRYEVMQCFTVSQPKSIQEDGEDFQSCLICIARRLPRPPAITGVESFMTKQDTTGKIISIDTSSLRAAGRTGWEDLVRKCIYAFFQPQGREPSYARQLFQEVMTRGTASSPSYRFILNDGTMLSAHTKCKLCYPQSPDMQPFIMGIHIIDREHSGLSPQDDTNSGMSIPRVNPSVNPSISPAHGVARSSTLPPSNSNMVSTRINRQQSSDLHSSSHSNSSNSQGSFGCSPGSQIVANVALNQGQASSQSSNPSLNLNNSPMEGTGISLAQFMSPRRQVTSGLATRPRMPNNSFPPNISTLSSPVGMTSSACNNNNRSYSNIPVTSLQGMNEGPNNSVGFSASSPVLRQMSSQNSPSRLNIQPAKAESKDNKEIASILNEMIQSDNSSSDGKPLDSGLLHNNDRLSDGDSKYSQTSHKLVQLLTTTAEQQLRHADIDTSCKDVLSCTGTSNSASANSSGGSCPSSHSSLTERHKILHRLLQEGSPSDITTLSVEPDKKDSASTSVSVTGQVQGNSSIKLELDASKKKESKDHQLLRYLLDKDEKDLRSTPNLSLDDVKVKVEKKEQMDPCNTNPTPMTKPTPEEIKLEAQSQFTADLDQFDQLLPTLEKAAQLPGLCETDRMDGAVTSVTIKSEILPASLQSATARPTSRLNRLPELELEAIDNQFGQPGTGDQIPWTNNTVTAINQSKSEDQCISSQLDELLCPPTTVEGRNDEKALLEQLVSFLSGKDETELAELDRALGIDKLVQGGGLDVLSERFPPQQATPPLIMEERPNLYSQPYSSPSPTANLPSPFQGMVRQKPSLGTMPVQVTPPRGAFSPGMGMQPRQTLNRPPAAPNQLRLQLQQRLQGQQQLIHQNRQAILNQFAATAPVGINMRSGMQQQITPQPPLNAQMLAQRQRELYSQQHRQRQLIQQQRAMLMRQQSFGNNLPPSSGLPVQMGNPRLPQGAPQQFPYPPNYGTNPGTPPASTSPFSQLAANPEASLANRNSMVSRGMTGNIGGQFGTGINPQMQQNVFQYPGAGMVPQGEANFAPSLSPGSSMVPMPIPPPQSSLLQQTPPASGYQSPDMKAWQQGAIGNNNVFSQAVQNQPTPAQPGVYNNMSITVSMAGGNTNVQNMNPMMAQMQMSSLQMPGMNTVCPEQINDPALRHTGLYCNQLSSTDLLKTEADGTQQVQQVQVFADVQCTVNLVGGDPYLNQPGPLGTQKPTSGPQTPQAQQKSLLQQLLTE
Chain of Nuclear receptor coactivator 3 (Homo sapiens) (Q9Y6Q9 whole entry, looked up, the tested form may be a part): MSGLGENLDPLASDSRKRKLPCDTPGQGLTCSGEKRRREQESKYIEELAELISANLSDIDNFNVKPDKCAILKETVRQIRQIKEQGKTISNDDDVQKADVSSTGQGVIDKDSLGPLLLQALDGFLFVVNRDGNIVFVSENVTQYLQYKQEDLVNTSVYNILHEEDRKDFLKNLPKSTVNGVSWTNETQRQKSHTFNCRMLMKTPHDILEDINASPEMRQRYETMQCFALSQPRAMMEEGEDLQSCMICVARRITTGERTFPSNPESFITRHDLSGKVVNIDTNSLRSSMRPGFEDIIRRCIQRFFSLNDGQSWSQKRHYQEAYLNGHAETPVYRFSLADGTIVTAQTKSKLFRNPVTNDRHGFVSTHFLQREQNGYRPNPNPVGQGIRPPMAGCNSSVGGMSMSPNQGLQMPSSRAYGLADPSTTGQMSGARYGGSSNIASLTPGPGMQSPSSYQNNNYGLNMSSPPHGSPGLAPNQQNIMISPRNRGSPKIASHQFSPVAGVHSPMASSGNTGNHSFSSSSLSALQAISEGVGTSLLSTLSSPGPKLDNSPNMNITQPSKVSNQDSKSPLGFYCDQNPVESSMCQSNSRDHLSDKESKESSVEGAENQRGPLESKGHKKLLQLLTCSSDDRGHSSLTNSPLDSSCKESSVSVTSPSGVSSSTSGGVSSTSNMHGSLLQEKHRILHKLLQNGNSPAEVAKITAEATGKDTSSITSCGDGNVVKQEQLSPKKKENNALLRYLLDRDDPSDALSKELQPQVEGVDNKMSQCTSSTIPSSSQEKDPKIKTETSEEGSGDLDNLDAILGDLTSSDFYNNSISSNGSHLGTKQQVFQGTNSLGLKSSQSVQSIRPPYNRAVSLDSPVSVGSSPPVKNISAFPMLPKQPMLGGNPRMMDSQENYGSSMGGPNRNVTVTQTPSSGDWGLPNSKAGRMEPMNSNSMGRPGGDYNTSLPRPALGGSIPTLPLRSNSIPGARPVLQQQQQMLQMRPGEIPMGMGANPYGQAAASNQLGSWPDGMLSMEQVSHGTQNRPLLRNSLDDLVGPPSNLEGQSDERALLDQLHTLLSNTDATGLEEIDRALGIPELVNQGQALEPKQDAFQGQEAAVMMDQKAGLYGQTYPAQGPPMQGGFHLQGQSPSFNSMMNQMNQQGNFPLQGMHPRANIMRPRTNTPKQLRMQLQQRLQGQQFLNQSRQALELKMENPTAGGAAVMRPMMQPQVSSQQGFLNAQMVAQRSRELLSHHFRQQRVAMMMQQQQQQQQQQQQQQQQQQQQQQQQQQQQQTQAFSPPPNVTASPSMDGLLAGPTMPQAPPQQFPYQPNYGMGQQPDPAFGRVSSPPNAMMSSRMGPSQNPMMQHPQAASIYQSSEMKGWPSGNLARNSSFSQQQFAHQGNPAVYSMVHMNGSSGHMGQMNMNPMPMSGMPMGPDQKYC

SMILES	inhibition [1]	inhibition [2]	inhibition [3]	inhibition [4]	inhibition [5]	inhibition [6]
O=c1cc(-c2ccccc2Cl)oc2c([N+](=O)[O-])c(O)cc(O)c12	61.5% (active)	44.4% (active)	51.9% (active)	37% (active)	4.67%	52.9% (active)
CCc1c(C)nc2ccc(Br)cc2c1SCCC#N	58.4% (active)	44.3% (active)	66.9% (active)	33.5% (active)	9.39%	34.7%
C=CCOc1ccc(/C=C2\SC(=S)N(CCC(=O)O)C2=O)cc1	32.8%	-27%	35.5%	-38.4%	-24.5%	91.5% (active)
c1ccc(CCc2nn3c(-c4ccncc4)nnc3s2)cc1	68.4% (active)	47.2% (active)	57.3% (active)	41.1% (active)	1.28%	50.8% (active)
COc1ccc(-c2cn[nH]c2-c2ccc(OC)cc2O)cc1	54.6% (active)	26.5%	46.3%	29.9% (active)	2.11%	25.8%
COc1ccc(-n2c(C)c([N+](=O)[O-])c3ccc(O)c(CN(C)C)c32)cc1	84.5% (active)	61.8% (active)	73.1% (active)	61.4% (active)	24.3%	52% (active)
CCOC(=O)c1cccc2c1-c1ccccc1/C2=N/O	39.8%	23.7%	46.5%	23.2%	-10.8%	24.9%
O=C(CC(Nc1ccc(Cl)cc1Cl)C(=O)O)c1ccccc1 (configuration not stated)	52.3% (active)	18.1%	-4.19%	-13.2%	18.8%	57.9% (active)
Cn1nc(C(F)(F)F)c(C#N)c1N1CCN(c2ccc(F)cc2)CC1	36.7%	31.8% (active)	36.7%	25.1%	-6.8%	48.8% (active)
Cc1cc(C(=O)COC(=O)c2cccnc2Cl)c(C)n1CC1CCCO1 (configuration not stated)	19.6%	27.6%	-18.2%	-20.1%	6.65%	56.6% (active)
O=C(CCCc1nc(-c2ccccc2Cl)no1)NC1CCCC1	36.4%	-6.22%	22.9%	-0.83%	26.2%	92.2% (active)
CCn1c(Oc2ccc(F)cc2)nc2c1c(=O)n(C)c(=O)n2C	33.6%	29.8% (active)	39.9%	23.5%	2.83%	30.9%
Cc1nc2sc(C(N)=O)c(N)c2c2c1CCCC2	79.4% (active)	47.5% (active)	69% (active)	51% (active)	6.77%	61.5% (active)
C=CC[n+]1c(-c2ccc(C)cc2)csc1Nc1ccc(NC(C)=O)cc1	29.6%	-12.8%	4.13%	-3.13%	62.2% (active)	86.8% (active)
Oc1ccc(N=Nc2ccc3c(c2)OCCO3)c2cccnc12	19.8%	-38.3%	4.34%	-39.5%	-16.8%	-7.52%
O=S(=O)(Nc1cc(Sc2ncn[nH]2)c(O)c2ccccc12)c1ccccc1	12.9%	13.9%	-20.2%	4.9%	16.2%	12.2%
Clc1ccc(-c2csc(=Nc3cccnc3)n2CCCn2ccnc2)cc1Cl	53.9% (active)	35.4% (active)	49.7% (active)	39% (active)	15.6%	63.7% (active)
c1cc2c(cc1C1=NNC(=NC3CC3)SC1)OCCO2	52.8% (active)	46.4% (active)	15.5%	38% (active)	59.7% (active)	79.5% (active)
CCc1ccc(-c2nc(CSCC(=O)NCc3ccco3)c(C)o2)cc1	33.8%	27.9%	33.9%	24.5%	41.4% (active)	70.5% (active)
CC1(Cc2cccc(F)c2)C(=O)Nc2ccc(-c3cccnc3)cc21 (configuration not stated)	66.8% (active)	49.2% (active)	65% (active)	49% (active)	8.45%	56% (active)
CC1(Cc2ccc(F)cc2)C(=O)Nc2ccc(-c3cccnc3)cc21 (configuration not stated)	50.6% (active)	35.4% (active)	48.7% (active)	35.3% (active)	10.2%	36.8%

SMILES	inhibition [1]	inhibition [2]	inhibition [3]	inhibition [4]	inhibition [5]	inhibition [6]
O=C(NC1CCCCC1)C(c1cccnc1)N(C(=O)CCl)c1ccc(F)cc1 (configuration not stated)	78.3% (active)	65.9% (active)	20.8%	65.1% (active)	64.5% (active)	64.8% (active)
COCCn1c(C)cc(C(=O)CSc2nnnn2C2CCCC2)c1C	-7.91%	-5.21%	-99.2%	-66.8%	-19.6%	51.9% (active)
Cc1ccc2nc(-c3ccccc3)cn2c1	21.2%	-9.75%	-44.9%	-21.6%	19.2%	51.8% (active)
CCN(CC)c1ccc(/C=N/Nc2nc(C)cc(=O)[nH]2)c(O)c1	87.7% (active)	78.7% (active)	67.1% (active)	74.3% (active)	-39.4%	29.6%
C/C(=N\Nc1ncnc2sc(C)c(C)c12)c1ccccn1	63.2% (active)	70.1% (active)	18.5%	50.4% (active)	-48.8%	1.02%
CC(C)(CO)CNc1ccn2nccc2n1	49.3% (active)	35.4% (active)	67.4% (active)	41% (active)	-7.15%	27.5%
Cc1c(CC(=O)NCCCC(=O)O)c(=O)oc2cc3c(cc12)CCC(C)(C)O3	35.8%	17.2%	15.6%	15.5%	58.8% (active)	60.9% (active)
Nc1ncnc(N2CCc3ccccc32)c1[N+](=O)[O-]	85.4% (active)	61.3% (active)	75.9% (active)	61.2% (active)	9.34%	55.2% (active)
COc1ccc(/C=C2\SC(=S)N(CCCC(=O)N3CCCCC3CCO)C2=O)cc1 (configuration not stated)	20.9%	17.1%	4.91%	13.6%	61% (active)	65.9% (active)
Cc1ccccc1C(=O)N1CCN(c2ccc(NC(=O)c3ccc4c(c3)OCCO4)cc2)CC1	25.7%	43% (active)	32.2%	41.5% (active)	34.3%	45.5%
O=C1NC(=S)N/C1=C\c1cccnc1	49.2% (active)	36.6% (active)	52.9% (active)	33.3% (active)	0.14%	44%
c1csc(C2=Nn3c(nnc3-c3ccncc3)SC2)c1	72.9% (active)	58.1% (active)	67.9% (active)	50.8% (active)	29.6%	62.6% (active)
CCOc1ccc(Nc2ncnc3ccc([N+](=O)[O-])cc23)cc1	70% (active)	43.6% (active)	65.8% (active)	53.7% (active)	-19.7%	47.4% (active)
Cn1c(/C=C/c2cccc([N+](=O)[O-])c2)c([N+](=O)[O-])c(=O)n(C)c1=O	37.6%	41.4% (active)	32.5%	40.8% (active)	7.43%	25.7%
O=C1NC(=S)N/C1=C/c1cccnc1	39.1%	32% (active)	44.9%	31.8% (active)	-3.45%	43.8%
C=C1C(=O)O[C@H]2C[C@H]1[C@@H](OC(C)=O)C/C(C)=C/CC/C(C)=C\CC[C@]2(C)O	43.6% (active)	57.6% (active)	37%	49.1% (active)	34.3%	28.4%
CC(=O)OC1CC2C(C)(C)C(=O)C=CC2(C)C2CCC3(C)C(c4ccoc4)OC(=O)C4OC43C12C (configuration not stated)	49.5% (active)	41.8% (active)	25.9%	56.1% (active)	43.9% (active)	6.63%
COCCn1c(C)cc(C(=O)COC(=O)c2cccc(O)c2)c1C	2.54%	0.92%	-62.8%	-32.7%	37.3% (active)	51.1% (active)
Cc1cccc(Nc2ncnc3ccc(Br)cc23)c1	38.9%	32.6% (active)	32.8%	25.8% (active)	0.23%	29.7%
CC(/C=C1\SC(=O)N(CCCC(=O)O)C1=O)=C\c1ccccc1	79% (active)	73.6% (active)	71.9% (active)	69.2% (active)	90.3% (active)	95.4% (active)
O=C(Nc1ccc(C(=O)N2CCOCC2)cc1)Nc1cccc(C(F)(F)F)c1	66.9% (active)	43.2% (active)	64.3% (active)	38.8% (active)	-0.39%	36.4%
